# Compound activity deposited in PubChem BioAssay by several laboratories.
# ERa coact pot – enhances coactivator binding to human estrogen receptor alpha; P03372; TR-FRET ERalpha-LBD/SRC-Cy5 coactivator binding, 2 h; 100 = basal binding, no effect; coactivator binding (% of control), % at 25.6 µM; 1.3% of 86,000 active; in the data active means activity above about 200%;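 further: binding measured in presence of low estradiol as agonist stimulus; 0% = peptide alone without receptor and 100% = receptor with peptide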
# Target sequence (P03372 whole entry, looked up, the tested form may be a part): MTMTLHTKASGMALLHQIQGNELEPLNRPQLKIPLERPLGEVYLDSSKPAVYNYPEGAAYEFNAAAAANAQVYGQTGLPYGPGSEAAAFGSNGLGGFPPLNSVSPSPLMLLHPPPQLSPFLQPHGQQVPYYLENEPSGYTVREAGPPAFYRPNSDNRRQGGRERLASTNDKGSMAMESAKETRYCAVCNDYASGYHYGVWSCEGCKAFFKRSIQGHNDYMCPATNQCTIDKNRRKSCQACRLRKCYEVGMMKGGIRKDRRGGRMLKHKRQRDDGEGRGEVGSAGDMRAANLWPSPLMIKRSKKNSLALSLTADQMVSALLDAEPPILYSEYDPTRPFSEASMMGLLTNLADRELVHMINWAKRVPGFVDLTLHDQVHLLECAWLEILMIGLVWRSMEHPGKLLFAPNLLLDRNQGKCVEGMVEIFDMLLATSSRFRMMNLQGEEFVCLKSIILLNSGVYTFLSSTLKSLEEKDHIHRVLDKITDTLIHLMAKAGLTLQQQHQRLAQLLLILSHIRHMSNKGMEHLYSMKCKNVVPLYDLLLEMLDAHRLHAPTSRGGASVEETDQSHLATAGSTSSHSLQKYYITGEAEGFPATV
# Calb biofilm kill – kills Candida albicans biofilms; C. albicans biofilm + clotrimazole, Alamar Blue; inhibition, % at 6 µM; 0.14% of 85,000 active; AID 834;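 active means inhibition above 20%; inactive means inhibition below 20%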;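 further: preformed 24 hr biofilms exposed to compound for 48 hr; 0% = biofilm without compound and 100% = blank killed by clotrimazole plus chlorhexidine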
# HePTP inhibitor – inhibitors of human HePTP phosphatase | P35236 | recombinant HePTP phosphatase activity, OD absorbance | inhibition, % at 20 µM | 0.64% of 110,000 active; in the data active means inhibition above about 50%;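 further: plate controls were vehicle for no effect and reference inhibitor for full effect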
# ERa coact inh – ER-alpha (human) coactivator binding inhibition. P03372. TR-FRET ER-alpha LBD / SRC-1 peptide, estradiol-bound. inhibition, % at 25.6 µM. 1.7% of 86,000 active. AID 629; in the data active means inhibition above about 50%;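 further: 0% = receptor plus peptide control and 100% = peptide only without receptor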
# ERb SRC1 inh – blocks coactivator binding to human estrogen receptor beta; Q92731; TR-FRET ER-beta LBD / SRC1-Cy5 peptide binding; receptor agonist-loaded with 1 µM estradiol; inhibition, % at 25.6 µM; 1.3% of 86,000 active;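 active means compounds whose percent inhibition of the receptor-coactivator binding signal exceeds about 50% in the single-dose screen, limit read from the data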;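 further: 0% = receptor plus peptide wells without compound and 100% = peptide-only wells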
# Smad3 inh – Smad3 (human) transcription factor binding inhibition; inhibition, % at 25 µM; P84022; TR-FRET Smad3/Dy647-FoxH1 peptide binding, europium anti-His; AID 630; 0.29% of 88,000 active;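 active means compounds that reduce the energy-transfer binding signal between the protein and its labelled peptide by more than half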;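 further: 0% = Smad3 plus labelled peptide maximal FRET and 100% = peptide-only background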
# Starred values were filed as active, the others as inactive; nt = no result given; [ ] = another dose, or the depositor's remark. Rows were chosen to be rich in hits. Some 2.9% of all compounds tested hit in one or more screens of this group.
SMILES,ERa coact pot,Calb biofilm kill,HePTP inhibitor,ERa coact inh,ERb SRC1 inh,Smad3 inh
O=C(c1cc2ccccc2oc1=O)N(Cc1cccs1)Cc1cccs1,113,11,nt,-4,-2,1
O=C(O)c1cc(-c2ccc(/C=C3/Sc4ccccc4C3=O)o2)ccc1O,nt,nt,102*,nt,nt,nt
O=C(c1cccc([N+](=O)[O-])c1)c1ccc2c(c1)C(=O)NC2=O,nt,nt,104*,nt,nt,nt
Cc1cc(N(C)/N=C/c2cccnc2)nc(-c2ccccc2O)n1,nt,nt,-10,nt,nt,nt
O=C(Nc1nccs1)c1sc2ccccc2c1Cl,nt,nt,82*,nt,nt,nt
CCOC(=O)c1c(NC(C)=O)sc2c1CCC(C)C2 (stereo not drawn),nt,nt,-8,nt,nt,nt
O=C(Nc1ccc(O)c(-c2nc3ccccc3s2)c1)c1ccc2c(c1)OCCO2,nt,nt,-12,nt,nt,nt
Cc1ccc(Cl)cc1N(Cc1ccc(C(=O)Nc2cccnc2)cc1)S(=O)(=O)c1ccccc1,nt,nt,4,nt,nt,nt
Cc1c(C(=O)NCC(C)C)sc2nc(-c3ccc(F)cc3)cn12,109,10,-10,4,3,-3
O=C(Nc1ccc2oc(-c3ccccc3)nc2c1)c1ccc(-c2ccc([N+](=O)[O-])cc2)o1,nt,nt,101*,nt,nt,nt
CCOc1ccc(-c2nc(C#N)c(N3CCN(C)CC3)o2)cc1,91,-9,12,-8,-12,-7
CCOC(=O)N1CCN(C(=O)C2CCN(S(=O)(=O)CC)CC2)CC1,238*[fluorescence artefact?],6,6,0,-4,-6
C=CCc1cc(/C=C2\C(=O)NC(=O)N(c3cc(C)cc(C)c3)C2=O)cc(OCC)c1OCC(=O)O,nt,nt,-1,nt,nt,nt
Oc1ccc(-c2nc(-c3ccc(O)c(O)c3)cs2)cc1,19,2,9,68*[fluorescence artefact?],82*,18
Cc1ccccc1/C=N/N1CCN(Cc2ccc(Cl)cc2)CC1,nt,nt,105*,nt,nt,nt
Cc1sc(NC(=O)/C=C\C(=O)O)nc1-c1ccccc1,nt,nt,103*,nt,nt,nt
Cc1ccc2nc3c(N)c(Cl)cc4c3c(c2c1)-c1ccccc1C4=O,nt,nt,1,nt,nt,nt
NCCNC(=S)S,nt,nt,nt,nt,nt,57*
Nc1ccc(-c2nc3ccc(-c4nc5ccccc5o4)cc3[nH]2)cc1,nt,nt,6,nt,nt,nt
N#Cc1c(SCC(=O)Nc2nccs2)nc2c(c1-c1ccco1)CCCC2,83,6,2,64*,37,12
Cc1sc2nc(SCC(=O)N3CCOCC3)[nH]c(=O)c2c1C,94,4,-3,3,5,-1
O=C(Nc1ccc(NC(=O)c2cccc(F)c2)cc1)c1cccc(F)c1,nt,nt,-4,nt,nt,nt
O=C(O)CCn1ccnc1-c1ccccc1,475*,4,3,-10,-1,5
Cc1c(Cl)cccc1N=C1NC(=O)/C(=C/c2ccc(-c3ccccc3C(=O)O)o2)S1,nt,nt,98*,nt,nt,nt
O=C(Cn1c(=O)oc2cc(S(=O)(=O)N3CCCC3)ccc21)Nc1cccc(C(F)(F)F)c1,234*[fluorescence artefact?],11,7,60*[fluorescence artefact?],-5,2
SMILES,ERa coact pot,Calb biofilm kill,HePTP inhibitor,ERa coact inh,ERb SRC1 inh,Smad3 inh
Cc1noc(C)c1C(=O)NCc1ccco1,97,-2,-2,-12,7,-14
COc1ccc(NC(=O)c2cc3c(=O)n(C)c4ccccc4c3n2C)cc1OC,109,8,-8,-3,5,-3
O=C(NC(=S)NNc1nc(-c2ccccc2)cs1)c1cc2ccccc2oc1=O,nt,nt,99*,nt,nt,nt
O=C(O)c1cccc(N2CCCC2)c1,103,7,7,1,-2,-2
CSc1nc(N2CCOCC2)c2c3c(sc2n1)CCC3,78,2,-12,18,62*[fluorescence artefact?],-3
CCC(Sc1nc2cc3c(cc2c(=O)n1Cc1ccco1)OCO3)C(=O)Nc1ccccc1OC (stereo not drawn),144,0,-11,88*[fluorescence artefact?],32,5
Cc1cc2c(=O)[nH]c(N)nc2nc1C,nt,nt,nt,nt,nt,-25
O=C(Nc1ccc2c(c1)nc1n2CCN(C2CCCCC2)C1)c1ccco1,43,10,-8,61*,53*,6
O=C(Cn1c(NCCCO)nc2ccccc21)c1ccc(Br)s1,nt,nt,6,nt,nt,nt
COC(=O)C1=C(C)N(C)C(=O)NC1c1ccccc1OCc1ccccc1 (stereo not drawn),nt,nt,8,nt,nt,nt
COc1cc(OC)c(NC(=O)c2cc(C(F)(F)F)cc(C(F)(F)F)c2)cc1Cl,nt,nt,1,nt,nt,nt
CC(C)CNC(=O)c1cccc(NC(=O)c2ccc(NC(=O)c3ccco3)cc2)c1,230*[fluorescence artefact?],6,-1,38,21,-20
CCCn1c(C)nc2c(c1=O)c1nc3ccccc3nc1n2CCc1ccccc1,141,9,11,53*,33,4
O=C(Cn1cc(/C=C2\NC(=S)NC2=O)c2ccccc21)Nc1ccccc1,nt,nt,-1,nt,nt,nt
CCc1ccc(CNC(=O)C2CCC(=O)N2C2CCCCC2)cc1 (stereo not drawn),112,3,nt,3,-10,-2
Cc1onc(-c2ccccc2Cl)c1C(=O)NCc1ccco1,41,2,8,86*[fluorescence artefact?],54*,23
Cc1nc2c(Br)c3nc(C(F)(F)F)[nH]c3c(Br)c2[nH]1,68,-5,4,38,74*[fluorescence artefact?],3
COc1ccc(C(=O)O/N=C2\CCCc3c2ccc(O)c3C)cc1OC,nt,nt,7,nt,nt,nt
Cn1nc(-c2ccc(C(=O)Nc3cccc(Cl)c3)cc2)c2ccccc2c1=O,261*,3,nt,15,9,-112
O=c1[nH]c(=O)n(Cc2ccc(F)cc2)c(O)c1/C=C1/C=CC=N1,nt,nt,5,nt,nt,nt
Cc1ccc(N2C(=O)c3ccc(C(=O)Nc4cccc(C)c4C)cc3C2=O)c(C)c1,nt,nt,-11,nt,nt,nt
O=C(CN(c1cccc(Cl)c1)S(=O)(=O)c1ccccc1)Nc1cccc2cccnc12,nt,nt,-3,nt,nt,nt
Cc1cc(NC(=O)c2cccc(C(=O)Nc3cc(C)on3)n2)no1,292*,1,7,16,11,35
O=C(N/N=C\c1ccccc1Br)c1cnccn1,nt,nt,8,nt,nt,nt
NC(=O)c1c(NC(=O)c2ccco2)sc2c1CCCC2,nt,nt,-9,nt,nt,nt
Nc1ccc(C(=O)CC2(O)C(=O)Nc3ccccc32)cc1 (stereo not drawn),nt,nt,-4,nt,nt,nt
CCOc1ccc2nc(Nc3nc(CSc4nnnn4-c4ccccc4)cc(=O)[nH]3)nc(C)c2c1,216*[fluorescence artefact?],-3,nt,70*[fluorescence artefact?],39,-8
O=C(Nc1nc(=O)c2ccccc2s1)c1ccc(F)cc1,188,10,nt,49,52*[fluorescence artefact?],-16
O=C(CSc1nc2ccccc2s1)CSc1nc2ccccc2s1,107,2,-4,15,23,14
CCOC(=O)c1c(NC(=O)CSc2nnc(-c3ccc(OC)cc3)o2)sc2c1CCC2,116,7,-2,35,15,-3
